PubChem BioAssay AID1159580 (chemical genetic matrix, 2015)
In all, about 5,500 compounds went through this assay and about 2,000 (36%) were called active. Not shown: some 18% with an inconclusive outcome. This is one part of the list. Values without a mark were called inactive. Rule as the data show it: active = normalized growth mostly below about 0.91 (no sharp cut-off); inconclusive = no clear call, values can overlap the other calls; inactive = mostly above about 0.92.

Experiment: chemical genetic growth profiling, strain panel (AID 1159580);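 also: tested at 20 µM; growth read once vehicle control cultures reached saturation at 30 °C; 1 = growth at the plate median or of vehicle wells; lower values mean less growth of the strain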
Settings: S. cerevisiae deletion strains, growth OD
[1] = locus YDL101C, strain DUN1, hits give low values
[2] = locus YHR030C, strain SLT2, hits give low values
[3] = locus YJR075W, strain HOC1, hits give low values
[4] = locus YMR263W, strain SAP30, hits give low values
[5] = locus YMR307W, strain GAS1, hits give low values
[6] = locus YNL153C, strain GIM3, hits give low values
[7] = locus YPL241C, strain CIN2, hits give low values

## ON=C(c1cccs1)c1cccs1
Locus YAL013W, strain DEP1, hits give low values
  normalized growth: 0.947
Locus YBR229C, strain ROT2, hits give low values
  normalized growth: 0.94
[1]
  normalized growth: 0.94
Locus YDL134C, strain PPH21, hits give low values
  normalized growth: 0.989
Locus YDR150W, strain NUM1, hits give low values
  normalized growth: 0.921
Locus YEL061C, strain CIN8, hits give low values
  normalized growth: 0.947
Locus YGR078C, strain PAC10, hits give low values
  normalized growth: 0.928
[2]
  normalized growth: 0.383 (active)
Locus YHR087W, strain rtc3, hits give low values
  normalized growth: 0.965
Locus YJR043C, strain POL32, hits give low values
  normalized growth: 0.944
[3]
  normalized growth: 0.927
Locus YLR039C, strain RIC1, hits give low values
  normalized growth: 0.62 (active)
Locus YLR058C, strain SHM2 (second series), hits give low values
  normalized growth: 0.959
Locus YLR085C, strain ARP6, hits give low values
  normalized growth: 0.673 (active)
Locus YLR262C, strain YPT6, hits give low values
  normalized growth: 0.657 (active)
Locus YML094W, strain GIM5, hits give low values
  normalized growth: 0.903
Locus YMR219W, strain ESC1, hits give low values
  normalized growth: 0.963
[4]
  normalized growth: 0.957
[5]
  normalized growth: 0.657 (active)
Locus YNL128W, strain TEP1, hits give low values
  normalized growth: 1
[6]
  normalized growth: 0.958
Locus YNL298W, strain CLA4 (second series), hits give low values
  normalized growth: 0.893
Locus YNL322C, strain KRE1, hits give low values
  normalized growth: 0.924 (active)
Locus YNR030W, strain Alg12, hits give low values
  normalized growth: 0.895
Locus YOL006C, strain TOP1, hits give low values
  normalized growth: 0.896
Locus YPL055C, strain LGE1, hits give low values
  normalized growth: 0.941
[7]
  normalized growth: 0.876
Locus YPR135W, strain CTF4, hits give low values
  normalized growth: 0.637 (active)

## O=C1NC(=O)C(c2ccccc2[N+](=O)[O-])=C1Nc1ccc(O)c(Cl)c1
Locus YAL040C, strain CLN3, hits give low values
  normalized growth: 0.951
Locus YCL061C, strain MRC1 (second series), hits give low values
  normalized growth: 0.974
Locus YDR363W, strain ESC2, hits give low values
  normalized growth: 0.964
Locus YER002W, strain NOP16, hits give low values
  normalized growth: 0.98
[3]
  normalized growth: 1
[4]
  normalized growth: 0.99
[5]
  normalized growth: 1.04
[6]
  normalized growth: 0.971
Locus YNL175C, strain NOP13, hits give low values
  normalized growth: 0.953
Locus YNL197C, strain WHI3, hits give low values
  normalized growth: 0.981
Locus YNL224C, strain SQS1, hits give low values
  normalized growth: 0.996
Locus YOR083W, strain WHI5 (second series), hits give low values
  normalized growth: 0.943
[7]
  normalized growth: 0.982

## O=C(Nc1ccccc1)Nc1ccc(Cl)cc1[N+](=O)[O-]
Locus YAR019C, strain CDC15, hits give low values
  normalized growth: 0.977
Locus YBL105C, strain PKC1, hits give low values
  normalized growth: 0.973
Locus YBR135W, strain CKS1, hits give low values
  normalized growth: 0.976
Locus YBR136W, strain MEC1, hits give low values
  normalized growth: 0.977
Locus YBR160W, strain CDC28, hits give low values
  normalized growth: 0.964
Locus YDL017W, strain CDC7, hits give low values
  normalized growth: 0.975
Locus YDL028C, strain MPS1, hits give low values
  normalized growth: 0.974
[1]
  normalized growth: 0.987
Locus YDL108W, strain KIN28, hits give low values
  normalized growth: 0.988
Locus YDL132W, strain cdc53, hits give low values
  normalized growth: 0.962
Locus YDL214C, strain PRR2, hits give low values
  normalized growth: 0.917
Locus YDR052C, strain DBF4, hits give low values
  normalized growth: 0.968
Locus YDR054C, strain cdc34, hits give low values
  normalized growth: 0.97
Locus YDR226W, strain ADK1, hits give low values
  normalized growth: 0.968
Locus YDR477W, strain SNF1, hits give low values
  normalized growth: 0.947
Locus YER123W, strain YCK3, hits give low values
  normalized growth: 0.92
Locus YER133W, strain GLC7, hits give low values
  normalized growth: 0.959
Locus YFL009W, strain cdc4, hits give low values
  normalized growth: 0.961
Locus YFL029C, strain CAK1, hits give low values
  normalized growth: 0.977
Locus YFR003C, strain YPI1, hits give low values
  normalized growth: 0.989
Locus YFR019W, strain FAB1, hits give low values
  normalized growth: 0.933
Locus YFR028C, strain CDC14, hits give low values
  normalized growth: 0.974
Locus YGR040W, strain KSS1, hits give low values
  normalized growth: 0.938
Locus YGR052W, strain FMP48, hits give low values
  normalized growth: 1.01
Locus YGR092W, strain DBF2, hits give low values
  normalized growth: 0.932
[2]
  normalized growth: 0.721 (active)
Locus YHR079C, strain IRE1, hits give low values
  normalized growth: 0.872
Locus YHR082C, strain KSP1, hits give low values
  normalized growth: 0.926
Locus YHR205W, strain SCH9, hits give low values
  normalized growth: 0.874
Locus YIL147C, strain SLN1, hits give low values
  normalized growth: 0.972
Locus YJL095W, strain BCK1, hits give low values
  normalized growth: 0.847
Locus YJL128C, strain PBS2, hits give low values
  normalized growth: 0.958
Locus YJL157C, strain FAR1, hits give low values
  normalized growth: 0.946
Locus YJR016C, strain ILV3, hits give low values
  normalized growth: 0.972
Locus YJR066W, strain TOR1 (second series), hits give low values
  normalized growth: 0.928
Locus YJR066W, strain TOR1, hits give low values
  normalized growth: 0.903
Locus YKL048C, strain ELM1, hits give low values
  normalized growth: 0.925
Locus YKL067W, strain YNK1, hits give low values
  normalized growth: 0.93
Locus YKL101W, strain HSL1, hits give low values
  normalized growth: 0.921
Locus YKL193C, strain SDS22, hits give low values
  normalized growth: 0.968
Locus YKL203C, strain TOR2, hits give low values
  normalized growth: 0.976
Locus YLR113W, strain HOG1, hits give low values
  normalized growth: 0.888
Locus YLR133W, strain CKI1, hits give low values
  normalized growth: 0.92
Locus YLR403W, strain SFP1, hits give low values
  normalized growth: 0.944
Locus YML070W, strain DAK1, hits give low values
  normalized growth: 0.909
Locus YMR001C, strain CDC5, hits give low values
  normalized growth: 0.977
Locus YMR205C, strain PFK2 (second series), hits give low values
  normalized growth: 0.941
Locus YMR277W, strain FCP1, hits give low values
  normalized growth: 0.974
Locus YNL006W, strain LST8, hits give low values
  normalized growth: 0.976
Locus YNL020C, strain ARK1, hits give low values
  normalized growth: 0.909
Locus YNL161W, strain CBK1, hits give low values
  normalized growth: 0.976
Locus YNL183C, strain NPR1, hits give low values
  normalized growth: 0.906
Locus YNL207W, strain RIO2, hits give low values
  normalized growth: 0.96
Locus YNL222W, strain SSU72, hits give low values
  normalized growth: 0.985
Locus YNL307C, strain MCK1 (second series), hits give low values
  normalized growth: 0.916
Locus YOL078W, strain AVO1, hits give low values
  normalized growth: 0.97
Locus YOL136C, strain PFK27, hits give low values
  normalized growth: 0.892
Locus YOR061W, strain CKA2, hits give low values
  normalized growth: 0.956
Locus YOR119C, strain RIO1, hits give low values
  normalized growth: 1.01
Locus YOR231W, strain MKK1, hits give low values
  normalized growth: 0.835
Locus YOR329C, strain SCD5, hits give low values
  normalized growth: 0.978
Locus YPL031C, strain PHO85, hits give low values
  normalized growth: 0.948
Locus YPL153C, strain RAD53, hits give low values
  normalized growth: 0.942
Locus YPL204W, strain HRR25, hits give low values
  normalized growth: 0.925
Locus YPL209C, strain IPL1, hits give low values
  normalized growth: 0.975
Locus YPL256C, strain CLN2, hits give low values
  normalized growth: 0.809 (active)
Locus YPR025C, strain CCL1, hits give low values
  normalized growth: 0.979
Locus YPR106W, strain ISR1, hits give low values
  normalized growth: 0.975
Locus YPR111W, strain DBF20, hits give low values
  normalized growth: 0.963
Strain NNK1, hits give low values
  normalized growth: 0.952
Strain TSCII, hits give low values
  normalized growth: 0.965
